TGFb inhibitor: inhibitors of TGF-b signaling; HepG2 CAGA-GFP TGF-b/SMAD3 reporter, GFP fluorescence, 18 h; TGF-beta stimulated, 500 pg/mL final; Potency, µM (highest dose often 46.1 µM), without a hit: at the highest dose activity, negative = inhibition, usual class: inhibitors; 1.2% of 410,000 active; AID 588855; note: potency is the fitted concentration of half-maximal effect; % is set by controls: 0 for no effect and ±100 for the full control effect; nearly all actives have a fitted effect of over 65% in size
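Using HEPG2 CAGA-GFP reporter cells at 1000 cells/well, we pinned test compounds, stimulated with recombinant TGF-beta (500 pg/mL final) and measured total well GFP after 18 h.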
HepG2 tox: counter-screen for TGF-b inhibitors: cytotoxicity in HepG2 cells | HepG2 CAGA-GFP viability, ATP luminescence, 18 h | Potency, µM (top dose mostly 46.1 µM), inactives show top-dose activity change, negative = cytotoxicity, usual class: cytotoxic | 0.76% of 410,000 active; note: potency is the fitted concentration of half-maximal effect
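HepG2 CAGA-GFP cells (1000/well, DMEM with 1% FBS) received compound, then TGF-beta at 500 pg/mL final, and were incubated 18 hours at 37 degrees C. Viability was read by CellTiter-Glo luminescence. Media-only wells were set as complete cell-killing and DMSO as no toxicity.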
ATXN viability: reduces viability in counter-screen for ATXN expression inhibitors; S2 cells (HEK-293 line with an ATXN2-luciferase reporter) viability, CellTiter-Fluor protease fluorescence, 24 h; 0.49% of 400,000 active; Potency, µM (top dose mostly 56.7 µM), usual class: cytotoxic; AID 651635; note: potency is the fitted concentration of half-maximal effect; nearly all actives have a fitted effect of over 40% in size
ATXN2 expr inh: ATXN2 expression inhibition | HEK-293 ATXN2-luciferase reporter, luminescence, 24 h | Potency, µM (top dose mostly 57 µM), inactives show at the top dose activity change, negative = inhibition, usual class: inhibitors | 0.72% of 360,000 active; note: potency is the fitted concentration of half-maximal effect; % is set by controls: 0 for no effect and ±100 for the full control effect; nearly all actives have a fitted effect of over 55% in size
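qHTS (up to 57 uM final) was run with 24 h compound exposure of reporter cells at 37 °C. Each well was multiplexed: SteadyGlo luminescence measured ATXN2-luciferase expression after a fluorogenic Gly-Phe-AFC viability readout (25 uM final).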
IL1B secr inh: inhibitors of inflammasome signaling (IL-1 beta secretion) | THP-1 LPS/ATP IL-1B secretion, AlphaLISA, 16 h; active compounds read low | activity change, % at 57.5 µM | 4.7% of 360,000 active; in the data active = activity change below about -50%; inconclusive = mostly about -30% to -49%; note: % is set by controls: 0 for no effect and ±100 for the full control effect
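Secreted IL-1B measured by AlphaLISA bead assay after 16 h compound exposure of THP-1 cells; compounds (final up to 57.5 uM) added 1 h before LPS (250 ng/mL) and ATP (1.25 mM) stimulation; lower signal means less secretion.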
Active calls of the source: *; i = inactive; ? = inconclusive; nt = no result shown; [ ] = another dose, or the depositor's remark. Most compounds without a hit are left out; they make up all but 5.7% or so of the library. Unless noted, calls come from the whole dose curve; as a rule, active = well fitted curve in the direction sought with a large enough effect; inconclusive = small, poorly fitted or top-dose-only effect, or another doubt; inactive = no such curve, though single readings can be large; an effect the other way counts as inactive or inconclusive.

SMILES	TGFb inhibitor	HepG2 tox	ATXN viability	ATXN2 expr inh	IL1B secr inh
CCN(CC)CCNC(=S)Nc1ccc2nc(N3CCN(CC)CC3)cc(C)c2c1	0%	-26%	?	?	-59*
CCOc1cc(/C=N/Nc2nc(-c3cccs3)c(NC(C)=O)s2)ccc1O	-22%	7%	i	4%	-60*
NC(=O)c1nsc(C(=O)N(Cc2cccnc2)C(C(=O)NCc2ccc(F)cc2)c2ccc(F)cc2)c1N (stereo unspecified)	-1%	-15%	i	-9%	-55*
Cc1c(NC(=O)Cc2ccc(Cl)cc2)cccc1-c1nc2cccnc2s1	24%	12%	i	-7%	nt
COc1cc(C2c3cc4c(cc3OC(NNC(N)=O)C2C)OCO4)cc(OC)c1OC (stereo unspecified)	?	-28%	i	-1%	-66*
CCOC(=O)[C@H]1O[C@@H]1C(=O)N[C@@H](CC(C)C)C(=O)NCCC(C)C	?	-35%	3.2µM*	0%	-14
NC(=O)c1ncn([C@@H]2O[C@H](CO)[C@@H](O)[C@@H]2O)c1N	nt	nt	nt	-14%	nt
CC(C)(C)c1ccc(C(=O)NCCCN2CCN(CCCNC(=O)c3ccc(C(C)(C)C)cc3)CC2)cc1	?	-105%	28µM*	?	-81*
C/C=C/c1cccc(-c2nc(C(=O)NC3Cc4ccccc4C3)cc3c2[C@@H](CCO)N(C(C)=O)C3)c1	nt	nt	?	?	-57*
Cc1cc(Cl)n2ncc(-c3ccccc3)c2n1	1%	-17%	i	28%	-99*
ClC(Cl)(c1nnnn1-c1ccccc1)c1nnnn1-c1ccccc1	?	11µM*	?	?	-120*
COc1cc(/C=C(\C#N)c2nc3ccccc3[nH]2)cc(OC)c1O	162%	19%	?	6%	-60*
Cc1c(F)cccc1Cn1cnc2c(cnn2C(C)(C)C)c1=O	-18%	-21%	nt	nt	nt
S=C(NCc1ccccn1)Nc1cccc(Cl)c1	-24%	-1%	i	4%	-18
COc1ccc(-c2nc(CSCC(=O)N3CCN(c4ccccc4F)CC3)c(C)o2)cc1	6.3µM*	-35%	nt	?	nt
Oc1ccc(/C=N/n2c(-c3ccco3)csc2=Nc2cccnc2)c(O)c1	?	-24%	?	?	21
Nc1ccccc1C#Cc1ccc([N+](=O)[O-])cc1	-10%	-41%	?	63%	-11
COc1ccccc1Nc1nc(Cl)nc(NC(C)(C)C)n1	5%	3%	i	-6%	-22
CCN(CC)c1ccc(S(=O)(=O)Nc2cc(Cl)ccc2Cl)cc1NC(=S)NC(=O)C1CCCC1	?	2%	i	-8%	-50*
COc1ccc(-c2coc3c(C(=O)NCc4ccc(F)c(F)c4)cccc23)c(C)c1	-22%	-16%	i	-16%	?
COCCCNc1ncnc2c1c(-c1ccccc1)cn2-c1ccc(C)c(Cl)c1	4%	0%	nt	nt	nt
Cc1ccc(CN2CCC(CNC(=O)C3CCCN(c4ncnc5c4nc4n5CCCCC4)C3)CC2)cc1 (stereo unspecified)	?	-20%	i	-18%	-66*
O=C(NCc1ccco1)C1CCN(C(=O)c2cc3sccc3n2Cc2ccc(Cl)cc2)CC1	?	-33%	i	?	-87*
COC(=O)C(=C/C(C)=C/c1cccnc1)C(=O)OC	?	-46%	nt	?	-95*
Cc1ccc(NC(=S)N=Nc2c(O)[nH]c3ccccc23)cc1	4µM*	-39%	?	?	0
SMILES	TGFb inhibitor	HepG2 tox	ATXN viability	ATXN2 expr inh	IL1B secr inh
O=C(NCc1nnc2n1CCN(Cc1cc3c(cc1Cl)OCO3)CC2)c1cccc(F)c1	nt	nt	i	nt	nt
CN(C)CCCN(C(=O)c1ccc2ccccc2c1)c1nc2cc3c(cc2s1)OCO3	-29%	-39%	32µM*	25µM*	-93*
CCCCCCCCCCCC[N+](C)(C)Cc1ccccc1	nt	nt	32µM*	25µM*	nt
COc1cccc(CCNC(=O)c2cnc3sc(N4CCCCCC4)nn3c2=O)c1	-16%	-13%	i	1%	nt
CCCCNc1c(-c2ccc(OC)c(Sc3ccc(OC)cc3)c2)nc2cnccn12	?	-24%	nt	?	55
Cc1ccc(S(=O)(=O)N2CCCCC2)cc1NC(=O)c1cc(F)c(F)c(F)c1F	0%	15%	i	-6%	-94*
Clc1ccc(CSc2nc3ncccc3[nH]2)cc1	?	-30%	nt	nt	nt
O=C(CSc1nc2c(c(=O)[nH]1)CCC2)Nc1ccccc1F	-4%	2%	i	4%	nt
CCc1ccc(C2=C(C)C(N3CCC(C(=O)NCCc4ccco4)CC3)=NS2(=O)=O)cc1	-27%	-20%	nt	nt	nt
COc1ccc(N(C)S(=O)(=O)c2cccc(C(=O)NCc3ccc(C)cc3)c2)cc1	?	-30%	i	-9%	-59*
O=[N+]([O-])c1ccc(/C=N/Nc2nc(-c3ccccc3)c3cc(Br)ccc3n2)o1	23%	1%	i	-20%	-22
O=[N+]([O-])c1cc(-c2ncccn2)c([N+](=O)[O-])s1	11µM*	-96%	nt	?	-86*
COc1cc(/C=C/C(C)=O)cc(OC)c1OC	0%	18%	i	35%	?
COc1ccc(C2CC(c3ccc(Br)cc3)=NN2C(=O)CSC2=NCCS2)cc1 (stereo unspecified)	-16%	-19%	i	21%	-65*
Fc1ccc(CNc2cc(-c3ccccc3)nc3nncn23)cc1	-13%	-20%	i	-38%	nt
Cc1ccccc1C(=O)N1CCC(c2nc3ccccc3s2)CC1	?	-21%	?	?	nt
Cc1ccc(S(=O)(=O)c2c(C)nn(C(C)(C)C)c2OC(=O)c2ccc(Br)o2)cc1	?	-81%	?	?	-72*
Cc1cc(C)c2c(CC(=O)N(Cc3ccccc3)C3CCS(=O)(=O)C3)coc2c1 (stereo unspecified)	?	-8%	?	-18%	nt
COc1ccc(CNCC(O)(c2ccccc2)c2ccc(F)cc2)cc1OC (stereo unspecified)	3%	-22%	i	?	-88*
COCc1c(C(=O)N2CCN(C(C)C)CC2)cnn1-c1nccc(-c2cc(C)sc2C)n1	nt	nt	i	nt	nt
C[C@H](NC(=O)OC(C)(C)C)c1nnc(SCc2c(F)cccc2Cl)o1	-3%	-18%	i	-10%	nt
COc1cccc(C(=O)N2c3ccc(C)cc3C(C)(c3ccccc3)CC2(C)C)c1 (stereo unspecified)	?	-8%	nt	nt	nt
O=C(Nc1ccc(-c2nc3ccccc3[nH]2)cc1)c1ccc2c(c1)OCO2	7.9µM*	8.9µM*	?	-28%	44
COC(=O)C1CCN(Cc2ccc3c(c2)CN(C(=O)c2cc(C4CC4)on2)CCO3)CC1	nt	nt	i	nt	nt
NS(=O)(=O)c1ccc(N2N=C(c3ccccc3)CC2c2cccc(Br)c2)cc1 (stereo unspecified)	?	-76%	i	?	-57*
Cc1nc2ccc(CN(C)c3ccc(C(=O)N[C@@H](CCC(=O)O)C(=O)O)s3)cc2c(=O)[nH]1	nt	nt	i	0.1µM*	nt
COc1ccc(CC(=O)N2CCc3cc(OC)c(OC)cc3C2COc2ccc(OC)cc2)cc1 (stereo unspecified)	-4%	-52%	i	-4%	nt
Cc1ccc(-c2cn3c(n2)sc2cc(C(=O)NC4CCCCC4)ccc23)cc1	2%	-5%	nt	nt	nt

Screens (PubChem)
